ALDH1A1 inh – ALDH1A1 (human) enzyme inhibition; Purified ALDH1A1, NADH fluorescence, propionaldehyde substrate; Potency, µM (top dose mostly 75.3 µM), actives largely listed as inhibitors; 7.3% of 220,000 active; AID 1030
HPGD block – HPGD (human) dehydrogenase inhibition; Potency, µM, usual class: inhibitors; purified HPGD, NADH fluorescence kinetic, PGE2 substrate; 4.3% of 150,000 active; P15428
Target sequence (P15428 whole entry, looked up): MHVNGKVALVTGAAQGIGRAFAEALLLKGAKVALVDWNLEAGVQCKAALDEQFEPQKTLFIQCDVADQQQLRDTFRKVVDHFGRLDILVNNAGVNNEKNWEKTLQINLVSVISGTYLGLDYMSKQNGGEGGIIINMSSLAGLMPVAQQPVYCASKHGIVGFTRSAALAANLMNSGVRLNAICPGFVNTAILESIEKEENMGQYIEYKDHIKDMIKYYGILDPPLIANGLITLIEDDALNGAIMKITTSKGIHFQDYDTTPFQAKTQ
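NADH formation kinetics: reaction with 30 uM PGE2 and 1 mM NAD+ (final), 20 nM enzyme, Tris-HCl pH 8 with Tween 20, after 15 min compound preincubation at room temperature. Fluorescence change, last versus first of five reads.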
PNC assembly inh – perinucleolar compartment assembly inhibition. 3.1% of 140,000 active. PC3M PTB-GFP, PNC prevalence imaging, 16 h; stronger effect = lower value. activity change (PNC), negative = inhibition, % at 10 µM;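 active = readout at or below -70, meaning at least 70% loss of cells showing the perinucleolar compartment, a nuclear body marking cancer cells; inconclusive = readout between -30 and a set limit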
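PC3M cells stably expressing PTB-GFP, 750–1000 cells/well, treated 16 h at 37 °C with compound (23 nl of library stock), in duplicate. After paraformaldehyde fixation and Hoechst stain, imaged at 20x; PNC prevalence scored by image analysis.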
Hits are given with their value; i = inactive; ? = inconclusive; nt = no result given; [ ] = dose if it differs, or a comment. Shown are actives, neighbours in structure and some others; about 11% of the full set was active somewhere. Unless noted, calls come from the whole dose curve; as a rule, active = well fitted inhibition curve with a large enough effect (not every such curve was filed as active); inconclusive = small, poorly fitted or top-dose-only effect, or another doubt; inactive = no such curve, though single readings can be large or run the other way.

SMILES	ALDH1A1 inh	HPGD block	PNC assembly inh
O=C(CN1C(=O)S/C(=C/C=C/c2ccccc2)C1=O)Nc1ccc(C(=O)O)cc1	i	nt	nt
N#Cc1cccc(CS(=O)(=O)c2ccccc2)c1	i	i	nt
C=CCN1CCN(c2nc3ccccc3nc2C#N)CC1	i	i	nt
S=C(Nc1ccc(Nc2ccccc2)cc1)Nc1ccccn1	15.8µM	nt	nt
CCOc1cc(/C=N/NC(=S)Nc2ccccc2C(F)(F)F)ccc1OCC(=O)N1CCOCC1	?	?	i
CC(C)(C)c1ccc(-c2noc(CCC(=O)NCC3CCCO3)n2)cc1 (configuration not stated)	i	12.6µM	i
COC(=O)[C@H](C)NC(=O)Nc1cccc(Br)c1	i	nt	nt
Cc1ccccc1NC(=O)CN1C(=O)S/C(=C\c2cccn2-c2cccc(C(=O)O)c2)C1=O	?	28.2µM	?
CN(C)N1C(=O)CC(NNC(=O)c2ccncc2)C1=O (configuration not stated)	i	i	i
O=C(Cc1ccccc1)NCCC1=CCCCC1	i	?	i
CCOC(=O)c1cc(NC(=O)Nc2ccccc2OC)c(C)nc1C	i	i	-81
CCc1ccc(/C=C/C(=O)c2ccc(N3CCOCC3)cc2)cc1	i	i	i
CCc1cccc(CC)c1NC(=O)COC(=O)CCc1cc(OC)c(OC)c(OC)c1	i	i	i
Cc1c(Cl)cccc1NC(=S)Nn1cnnc1	13µM	nt	nt
COc1ccc(-c2nc3cnc(Nc4cccc(OC)c4)nc3n(C)c2=O)cc1	i	nt	nt
Cc1ccc(/C=C/C(=O)OCC(=O)Nc2cccc(S(=O)(=O)N(C)C)c2)o1	?	i	?
CC1=C(C(=O)OCC(C)C)C(c2ccccc2Cl)NC(=O)N1C (configuration not stated)	20µM	i	i
COc1ccccc1CN1CCC2(CC1)CCN(C(=O)c1c(C)noc1C)CC2	i	i	nt
CCCCn1c(SCC(=O)c2ccccc2)nc2ccsc2c1=O	7.08µM	i	i
COc1ccc(NC2CC(=O)N(c3ccccc3)C2=O)cc1 (configuration not stated)	?	i	i
O=C(CSc1nc(O)cc(=O)n1-c1ccccc1)NC1CCCCC1	25.1µM	i	i
Cc1cc([N+](=O)[O-])nn1CCC(=O)Nc1nccs1	i	nt	nt
COc1ccc(C(=O)/C=C/N(C)C)cc1OC	i	i	i
CCOC(=O)C1CCCN(C(=O)c2ccc3c(c2)N(Cc2ccccc2)C(=O)c2ccccc2S3=O)C1 (configuration not stated)	20µM	nt	nt
NC(=O)CC[C@@H]1NC(=O)[C@H](CO)NC(=O)c2cc([N+](=O)[O-])cc(I)c2NCCCC[C@@H](C(N)=O)NC(=O)[C@H](Cc2ccc(O)cc2)NC1=O	i	i	i
SMILES	ALDH1A1 inh	HPGD block	PNC assembly inh
CN1[C@H](Cc2ccccc2)C=C[C@]1(C)C(=O)NCC1CC1	28.2µM	i	nt
Cc1ccc(S(=O)(=O)N2CCN(c3ccccn3)CC2)cc1	i	nt	nt
CC(C)CC(NC(=O)CNC(=O)C1O[C@@H]2OC(C)(C)O[C@@H]2[C@H]2OC(C)(C)O[C@@H]12)C(=O)O (some centres not stated)	i	nt	nt
CC(C)N(CCNC(=O)C1CCN(S(=O)(=O)N2CCOCC2)CC1)Cc1ccccc1	i	i	-102
CCOc1ccc2c(O)csc2c1	25µM	i	i
O=C(Cc1ccccc1)NNC(=O)Nc1cccc(Cl)c1	i	i	i
CC(C)C(N)C(=O)NC(Cc1c[nH]c2ccccc12)C(=O)O (configuration not stated)	i	i	nt
COC(=O)CC1Oc2cc3oc4c(c3cc2O1)C(=O)CC(C)(C)C4 (configuration not stated)	10µM	25.1µM	nt
CC1CCCC(C)N1C(=S)SCC(=O)O (configuration not stated)	i	nt	nt
COc1ccc(C(=O)Cn2nnc(-c3ccccc3NC(=O)C(F)(F)F)n2)cc1	i	i	i
Clc1ccc(-c2nnc(COc3ncnc4ccccc34)o2)cc1	i	nt	nt
CC(=O)Nc1ccc(NC(=O)C(C)OC(=O)C2(c3ccc(Cl)cc3)CCCC2)cc1 (configuration not stated)	i	nt	i
COc1ccc(C(=O)NC(=S)N2CC(C)OC(C)C2)cc1 (configuration not stated)	i	i	i
CC(C)OC(=O)c1cc2c(=O)[nH]c(C(Cl)(Cl)Cl)nc2o1	i	nt	nt
CC(Nc1[nH]c(=O)n(C)c(=O)c1N=O)c1ccccc1 (configuration not stated)	i	nt	nt
C#CCOCCOCCOCCNc1nc(N2CCN(C(=O)[C@H](Cc3ccc(O)cc3)n3cc([C@@H](N)CC(C)C)nn3)CC2)nc(N2CCN(C(=O)[C@H](Cc3ccc(O)cc3)n3cc([C@@H](N)CC(C)C)nn3)CC2)n1	15.8µM	nt	nt
Cc1ccc(C(=O)NC(=S)NNC(=O)CC#N)cc1	i	nt	nt
COc1ccc(N=C2S/C(=C\c3cc(C)n(C)c3C)C(=O)N2CC(C)C)cc1	2.5µM	i	i
COC(=O)c1ccc2nc(NC(=O)C(C)C)sc2c1	i	nt	nt
OCCSc1ncnc2c1oc1ccccc12	?	25.1µM	i
CCN(c1ccccc1)S(=O)(=O)c1ccc(OC)c(NC(=O)CN(C)C)c1	i	nt	nt
Cc1ccc(CNC(=O)C(=O)Nc2nccs2)cc1	i	nt	nt
O=C1c2cccc3cc(Br)cc(c23)C(=O)N1Nc1ccc(Br)cc1	i	i	?
COC(=O)c1c(O)cc(C(C)(C)C)n(-c2ccc(F)cc2)c1=O	i	i	?
Cc1ccc(S(=O)(=O)N2CCN(c3ccc([N+](=O)[O-])c(NCCN4CCOCC4)c3)CC2)cc1	i	i	-83
SMILES	ALDH1A1 inh	HPGD block	PNC assembly inh
COc1ccc(C(=O)CSc2nc(N)nc(SC)c2C#N)cc1	?	i	i
CCN(CC)S(=O)(=O)c1ccc(N2CCCCC2)c(NC(=O)/C=C/c2cc(OC)c(OC)c(OC)c2)c1	13µM	i	?
CC(C)Cn1c(SCC(=O)N2CCc3ccccc3C2)nc2cc(Cl)ccc2c1=O	10µM	i	i
Cc1ccc(S(=O)(=O)N2CCN(C(=O)c3ccccc3)CC2)c(C)c1NS(C)(=O)=O	i	nt	nt
OCC1OC(n2cnc3c(=S)nc[nH]c32)C(O)C1O (configuration not stated)	?	i	nt
COc1ccc(/C=C/C(=O)NCCCc2ccccc2)cc1	?	i	i
COc1ccc(C2NC(=O)NC3=C2CCc2ccccc23)cc1 (configuration not stated)	?	?	i
S=C(NC1CCCCC1)N1CCN(C2CCCCC2)CC1	i	nt	nt
O=C(NCC1CCCO1)C(c1cccs1)N(Cc1ccccc1Cl)C(=O)c1ccc(-c2ccccc2)[nH]1 (configuration not stated)	i	i	i
CCOC(=O)COC(=O)c1ccc(Oc2cc(C)nc(SC)n2)cc1	i	i	i
COc1cc2c(cc1OC)C(C(=O)NCCN(C)C)C(c1cccs1)N(C)C2=O (configuration not stated)	i	nt	nt
COc1ccc(-n2c(=S)[nH]c3ccccc32)cc1	31.6µM	22.4µM	i
Cc1cc(C)c(C)c(/C=C(/C#N)C(N)=S)c1C	?	i	i
COC(=O)[C@@]1(Cc2ccc(OC)cc2)[C@H]2c3cc(C(=O)N4CCCC4)n(Cc4cc(F)cc5c4OCOC5)c3C[C@H]2CN1C(=O)c1ccccc1	i	i	nt
O=C(CSCc1c(Cl)cccc1Cl)NCC1CCCO1 (configuration not stated)	?	5µM	i
Cc1coc(C)c1C(=O)CC1(O)C(=O)Nc2cc(Cl)cc(Cl)c21 (configuration not stated)	3.2µM	i	?
COc1ccc(-c2csc(NC3=NCCCCC3)n2)cc1	i	i	i
CC(=O)Nc1ccc(NC(=O)C/C(C)=N/NC(N)=S)cc1	22µM	nt	nt
Cc1ccccc1C(=O)c1cccn1CC(=O)N1CCCCCC1	4µM	nt	i
CC(C)(C)NC(=O)CCc1ncc(C(F)(F)F)cc1Cl	i	nt	nt
COc1ccc(C)cc1NC(=S)NC(C)c1ccc(OC)c(OC)c1 (configuration not stated)	i	nt	nt
CCN1C(=O)C(NC(C)=O)c2cc(Br)ccc21 (configuration not stated)	?	i	i
O=C(C1CCCN(S(=O)(=O)c2cnc[nH]2)C1)N1CC(=O)N(CCc2ccccc2)C(=O)C1 (configuration not stated)	i	i	-119.3
O=C1Nc2ccc(Br)cc2C12NNc1ccccc1O2 (configuration not stated)	i	nt	nt
CC(C)(O)[C@H](O)COc1c2occc2cc2ccc(=O)oc12	i	i	i
